Results as given in PubChem BioAssay (NCI).
The panel holds about 83,000 compounds, 20% with a hit somewhere; the sample as a whole holds those more often.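 Negative percent growth values reflect cell death: -40 means 40% of the cells present at the start died, and -100 means all died.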 A number with no mark means an inactive call. Active and inactive are the calls of the source. Rule for the calls: active = growth percent below 10; inactive = the rest.

How the values were obtained:
Experiment in all cases: NCI-60 one-dose screen, 48 h (100 = growth as untreated, 0 = no growth, -100 = all killed)
Details in all cases: 10 µM unless noted
DU-145 prostate = test system: DU-145 prostate
K-562 leukemia = test system: K-562 leukemia
MALME-3M melanoma = test system: MALME-3M melanoma
MDA-MB-231 breast = test system: MDA-MB-231 breast
RXF 393 renal = test system: RXF 393 renal
SF-268 CNS = test system: SF-268 CNS
SF-295 CNS = test system: SF-295 CNS
SF-539 CNS = test system: SF-539 CNS
UACC-257 melanoma = test system: UACC-257 melanoma
M14 melanoma = test system: M14 melanoma

SMILES	growth (DU-145 prostate)	growth (K-562 leukemia)	growth (MALME-3M melanoma)	growth (MDA-MB-231 breast)	growth (RXF 393 renal)	growth (SF-268 CNS)	growth (SF-295 CNS)	growth (SF-539 CNS)	growth (UACC-257 melanoma)	growth (M14 melanoma)
CCC(C)C1NC(=O)C(CCCCN)NC(=O)C(CCCCN)NC(=O)C(CC(C)C)NC(=O)C(CCCCN)NC(=O)C(C(C)CC)NC(=O)C(C(C)C)NC(=O)C(C(C)CC)NC(=O)C(CCCCN)NC(=O)C(CCCCN)NC(=O)C(C)NC(=O)C(CCCCN)NC(=O)C(CC(C)C)NC1=O (stereo not given)	25.5%	9.18% (active)	9.48% (active)	-0.123% (active)	45.2%	19.5%	27.4%	67.5%	7.94% (active)	22.2%
C=CCC(CCC(CC=C)C(=O)OCC)C(=O)OCC (stereo not given)	110%	108%	96.2%	107%	108%	105%	91.9%	105%	113%	102%
Cc1ccccc1-n1c(C)nc2cc(NC(=O)c3ccc(Cl)cc3)ccc2c1=O	87.6%	55.8%	53.5%	58.4%	77.7%	77.8%	59.7%	58.2%	59.7%	68.7%
CCCCCCCCCCN1CC2CCCCC2C1 (stereo not given)	69%	24.4%	108%	34.1%	77.7%	72.2%	85.1%	85.1%	87.2%	73.3%
CC[C@H](Nc1ncnc2nc[nH]c12)c1nc2cccc(NCc3ccc(C(=O)NO)o3)c2c(=O)n1-c1ccccc1	101%	102%	77.1%	113%	110%	84.1%	102%	100%	102%	103%
Cc1cc2cn3c4ccc(O)cc4[nH]c(=O)c3c2cc1C	3.48% (active)	-36.8% (active)	16.4%	-11.1% (active)	38.1%	15.4%	9.25% (active)	12%	46.6%	-19.4% (active)
COc1ccc(/C(=C(\c2ccccc2)[N+](=O)[O-])c2ccc(OCCN3CCCC3)cc2)cc1	89.3%	13.7%	-7.32% (active)	55%	25%	84.4%	31.9%	28.6%	-26.1% (active)	-73.4% (active)
CC(C)OCC1CO1 (stereo not given)	114%	109%	86.8%	107%	119%	99.9%	78.2%	95.1%	102%	102%
c1cc[c]([Bi]([c]2ccccc2)[c]2ccccc2)cc1	107%	105%	94%	95.2%	101%	104%	103%	105%	106%	94%
CC(=O)N1CCN(CCNC(=O)n2cc(-c3ccncc3)c(-c3cc(O)cc(Cl)c3)n2)CC1	89.5%	53.5%	31.9%	82.5%	65.2%	96%	80.5%	71.6%	-34% (active)	5.16% (active)
Cc1nc(N)sc1C(=O)NCCO	105%	145%	-3.05% (active)	101%	106%	98.6%	108%	105%	110%	112%
CCCCCCNC(=O)Oc1ccc(/C(=C(/C)Cc2ccc(OC)cc2)c2ccc(OCCN3CCCCC3)cc2)cc1	98.9%	36.8%	101%	84.5%	84.4%	81.9%	105%	91.8%	88.9%	84.6%
CCOC(=O)CCCCCCCCC(=O)OCC	108%	101%	94.4%	111%	112%	97.3%	103%	112%	101%	114%
Cn1c2c(cc(S(=O)(=O)c3ccccc3)c1=O)CCc1c-2cnn1-c1ccc(Cl)cc1	8.78% (active)	39.8%	-70.7% (active)	31.3%	2.65% (active)	32.9%	-4.18% (active)	-19% (active)	11.7%	64%
CCOc1ccc(N(C)c2ccc(/C=C/C3=[N+](C)c4ccccc4C3(C)C)cc2)cc1	-3.68% (active)	8.09% (active)	-73.8% (active)	-56.2% (active)	35.8%	-78.9% (active)	-2.2% (active)	30.5%	-16.4% (active)	6.52% (active)
CCOC(=O)c1cc(C(=O)c2ccc(Br)cc2)n2cc(C)cc(C)c12	100%	99%	96.1%	79.8%	64.2%	97.2%	100%	87.3%	87.2%	94.2%
COc1cc(-c2nn(-c3ccc(NC(=O)Nc4ccc(Cl)c(C(F)(F)F)c4)cc3)cc2-c2ccncc2)ccc1Cl	34%	13.2%	12.1%	7.76% (active)	-30.2% (active)	21.7%	-7.8% (active)	14.7%	-3.17% (active)	1.7% (active)
CNCCCNCCCCNCCCN1C(=O)c2ccc3c4c(ccc(c24)C1=O)C(=O)N(CCCNCc1ccccc1OC)C3=O	29.1%	20.2%	-26.1% (active)	47.3%	20.1%	17.7%	22.1%	21.7%	29.2%	24%
N#CC1=C(N2CCOCC2)NC2c3ccccc3Sc3ccccc3N2C1=N (stereo not given)	98.4%	117%	103%	98.7%	90.7%	91.8%	116%	89.7%	108%	98.9%
COc1nc(OC)nc(-c2cc(C(=O)c3ccc(Br)cc3)n3cc(C)cc(C)c23)n1	76.3%	91.1%	54.1%	49.8%	11.9%	55.4%	48.7%	26.2%	94.8%	90.3%
CC[C@H](Nc1ncnc2nc[nH]c12)c1nc2cccc(NCc3ccc(C(=O)NO)nc3)c2c(=O)n1-c1ccccc1	67%	10.5%	62.3%	50.6%	27.8%	35.9%	80.9%	10.9%	56.3%	68.5%
Nc1ccc(S(=O)(=O)Nc2cc(F)cc(F)c2)cc1	94.5%	71.9%	131%	90.9%	20.1%	130%	103%	85.6%	95.5%	91.1%
O=C(O)CC1Cc2ccccc2C1C(=O)O (stereo not given)	106%	91.5%	103%	105%	105%	100%	100%	99.1%	107%	95.9%
COc1ccc(/C=N/c2cc(C(C)(C)C)nn2-c2ccccc2)cc1	113%	92.2%	121%	99.7%	126%	101%	96.6%	92.5%	96.8%	115%
COc1cc2c(cc1OC)C(Cc1cc(OC)c(OC)cc1[N+](=O)[O-])=NCC2	101%	69%	101%	82.6%	90.8%	90%	42.9%	80.6%	102%	60.1%
